Among the data in PubChem BioAssay are composite z-score and z-score values, retold here.

Assay [1] has as its system Plasmodium falciparum Sir2 (PF13_0152, Sir2A). Nature of the assay: Plasmodium falciparum Sir2A binding compounds – biochemical, small-molecule microarray, 635 nm fluorescence, primary screen (AID 1098).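 Note: score merges spot fluorescence intensity with its signal-to-noise ratio.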 The conditions noted are these: fluorescence 635 nm, higher = more signal.
A short description of assay [2]: probe aDKK1 binding to arrayed compounds – biochemical, biotinylated probe, 635/667 nm fluorescence, primary screen (AID 1099).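 Note: score merges 667nm spot fluorescence with signal to noise across triplicate slides.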 Conditions: small-molecule microarray, higher = more signal.
Assay [3] can be described thus: probe aCHRDL2 binding to arrayed compounds – biochemical, biotinylated probe, 635/667 nm fluorescence, primary screen (AID 1100). The conditions noted are these: small-molecule microarray, higher = more signal.
A short description of assay [4]: change in splice reporter luminescence, either direction, cell-based, HEK293, spliceosome inhibition project, primary screen (AID 1101).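 Note: HEK293 cells carrying a splicing-competent luciferase reporter gene; test concentration not given here.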 The conditions noted are these: HEK293 splicing luciferase reporter, 24 h, higher = more signal, called active from +8 up or from −8 down. On the technique in general: In a reporter assay the amount or activity of a reporter protein is the signal.

Assay [5] concerns the target Fibroblast growth factor 10 (Homo sapiens) (UniProt O15520). Description: compounds binding fibroblast growth factor 10 – biochemical, small-molecule microarray, 635 nm fluorescence, primary screen (AID 1102). The conditions noted are these: FGF10 binding, fluorescence 635 nm, higher = more signal.
The subject of assay [6] is glycogen synthase kinase-3 (GSK3A per assay name; protocol says GSK3B). Description: compounds binding glycogen synthase kinase-3 – biochemical, small-molecule microarray, 635 nm fluorescence, GSK3A, primary screen (AID 1103). Note: the record names both GSK3A and GSK3B. Conditions: fluorescence 635 nm, higher = more signal.
For assay [7], the target named is Epidermal growth factor receptor (Homo sapiens) (UniProt P00533). Description: compounds binding epidermal growth factor receptor – biochemical, small-molecule microarray, 635 nm fluorescence, primary screen (AID 1104).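 Note: score merges 667 nm emission intensity with spot signal to noise over triplicate slides.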 Conditions: EGFR binding, higher = more signal.
Epidermal growth factor receptor (Homo sapiens), sequence (P00533 whole entry, looked up): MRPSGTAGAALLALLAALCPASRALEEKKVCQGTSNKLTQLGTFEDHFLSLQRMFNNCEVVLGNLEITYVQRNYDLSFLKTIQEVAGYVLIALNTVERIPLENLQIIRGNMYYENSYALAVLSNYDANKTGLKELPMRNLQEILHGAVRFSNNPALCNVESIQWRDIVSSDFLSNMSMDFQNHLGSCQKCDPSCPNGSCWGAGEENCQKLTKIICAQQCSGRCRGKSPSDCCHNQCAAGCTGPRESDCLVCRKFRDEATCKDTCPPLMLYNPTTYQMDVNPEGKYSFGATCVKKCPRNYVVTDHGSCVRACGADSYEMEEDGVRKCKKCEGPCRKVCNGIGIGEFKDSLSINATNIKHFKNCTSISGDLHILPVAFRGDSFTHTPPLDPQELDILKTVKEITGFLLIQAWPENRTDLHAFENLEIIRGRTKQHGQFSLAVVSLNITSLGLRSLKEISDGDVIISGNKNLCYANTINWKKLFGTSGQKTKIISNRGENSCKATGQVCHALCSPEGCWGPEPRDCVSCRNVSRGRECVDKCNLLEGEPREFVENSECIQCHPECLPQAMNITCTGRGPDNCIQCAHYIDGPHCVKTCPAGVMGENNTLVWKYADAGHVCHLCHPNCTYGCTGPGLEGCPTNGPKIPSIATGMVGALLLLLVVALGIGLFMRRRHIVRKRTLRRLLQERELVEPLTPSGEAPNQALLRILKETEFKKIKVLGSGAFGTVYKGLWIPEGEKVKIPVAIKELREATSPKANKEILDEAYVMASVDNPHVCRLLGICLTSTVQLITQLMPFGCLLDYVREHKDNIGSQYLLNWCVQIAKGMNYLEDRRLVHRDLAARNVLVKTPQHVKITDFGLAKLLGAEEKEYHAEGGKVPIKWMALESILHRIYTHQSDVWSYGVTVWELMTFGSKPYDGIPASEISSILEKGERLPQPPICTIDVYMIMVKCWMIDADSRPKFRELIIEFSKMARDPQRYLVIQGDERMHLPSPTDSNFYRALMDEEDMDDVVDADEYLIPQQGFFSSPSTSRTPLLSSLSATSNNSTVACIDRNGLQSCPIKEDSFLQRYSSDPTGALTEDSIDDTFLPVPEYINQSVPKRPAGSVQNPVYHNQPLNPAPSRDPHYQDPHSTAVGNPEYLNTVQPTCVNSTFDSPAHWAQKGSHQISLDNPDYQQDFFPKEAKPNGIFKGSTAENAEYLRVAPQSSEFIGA
Assay [8] concerns the target Follistatin-related protein 3 (Homo sapiens) (UniProt O95633). Nature of the assay: compounds binding follistatin-related protein 3 – biochemical, small-molecule microarray, 635 nm fluorescence, primary screen (AID 1105).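 Note: score merges emission near 667 nm and signal to noise per printed spot across three slides.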 Conditions: FSTL3 binding, higher = more signal.
Assay [9] deals with Dickkopf-related protein 1 (Homo sapiens) (UniProt O94907). Nature of the assay: small molecules binding DKK1 protein – biochemical, small-molecule microarray, 635 nm fluorescence scan, primary screen (AID 1106).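 Note: score merges emission near 667 nm with signal to noise over three replicate slides.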 The conditions noted are these: higher = more signal.
Dickkopf-related protein 1 (Homo sapiens), sequence (O94907 whole entry, looked up): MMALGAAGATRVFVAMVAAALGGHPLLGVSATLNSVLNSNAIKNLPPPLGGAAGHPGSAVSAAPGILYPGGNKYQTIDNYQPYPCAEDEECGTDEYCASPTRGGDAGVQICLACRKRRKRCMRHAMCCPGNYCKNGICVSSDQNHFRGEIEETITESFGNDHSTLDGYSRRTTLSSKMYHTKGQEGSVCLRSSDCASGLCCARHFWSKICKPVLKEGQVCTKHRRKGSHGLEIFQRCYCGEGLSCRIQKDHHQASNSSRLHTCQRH
The test system of assay [10] is Inhibin beta A chain (activin A). Nature of the assay: small molecules binding activin A – biochemical, small-molecule microarray, 635 nm fluorescence scan, primary screen (AID 1107).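 Note: mouse activin A protein probed at 4.33 µg/mL on printed slides; score merges bound-protein fluorescence near 667 nm with spot signal-to-noise.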 Conditions: INHBA, higher = more signal.
Assay [11] has as its system Human papillomavirus type 1a protein E7 (residues 44-93). Description: small molecules binding HPV E7 44-93 – biochemical, small-molecule microarray, residues 44-93, 635 nm fluorescence, primary screen (AID 1108).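 Note: E7 fragment applied at 1 µg/mL in TBST for 1 h at 4 C; score combines spot fluorescence with its signal to noise ratio.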 The conditions noted are these: fluorescence 635 nm, higher = more signal.
Assay [12] is described as follows: hepatitis C replication reporter changes, two-sided – Huh7 cells, luciferase reporter, HCV replication inhibitor project, primary screen (AID 1109).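 Note: huh7 hepatoma cells harbouring a luciferase neomycin HCV replicon reporter; luciferase luminescence as measure of HCV replicon replication; test concentration not given here.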 The conditions noted are these: Huh7 HCV replicon luciferase reporter, 48 h; higher = more signal.
In assay [13] the target is Left-right determination factor 2 (Homo sapiens) (UniProt O00292). Description: small molecules binding LEFTY2 protein – biochemical, small-molecule microarray, 635 nm fluorescence scan, primary screen (AID 1110). Conditions: higher = more signal.
Left-right determination factor 2 (Homo sapiens), sequence (O00292 whole entry, looked up): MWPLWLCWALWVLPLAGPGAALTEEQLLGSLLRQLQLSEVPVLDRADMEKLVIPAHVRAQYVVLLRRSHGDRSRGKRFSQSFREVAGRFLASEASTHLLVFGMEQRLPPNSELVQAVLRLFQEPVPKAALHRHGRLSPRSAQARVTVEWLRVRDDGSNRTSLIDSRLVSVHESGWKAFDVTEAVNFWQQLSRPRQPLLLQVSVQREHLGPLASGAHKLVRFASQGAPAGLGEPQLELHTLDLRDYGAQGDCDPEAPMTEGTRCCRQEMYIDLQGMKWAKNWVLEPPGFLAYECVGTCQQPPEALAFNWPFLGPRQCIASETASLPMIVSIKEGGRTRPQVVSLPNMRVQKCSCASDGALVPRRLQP
Assay [14] addresses Calmodulin-1 (Homo sapiens) (UniProt P0DP23). Nature of the assay: small molecules binding calmodulin-1 with EGTA – biochemical, small-molecule microarray, Cy5-labelled CALM1, profiling panel (AID 1111).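 Note: labelled calmodulin applied in Tris saline Tween buffer holding calcium plus EGTA and DTT.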 Conditions: Cy5-CALM1 binding fluorescence, higher = more signal.
For assay [15] the target is unchanged. Description: small molecules binding Ca-loaded calmodulin-1 – biochemical, small-molecule microarray, Cy5-labelled CALM1, plus calcium, artefact control for SMM control-protein annotation, profiling panel (AID 1112).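 Note: score merges spot fluorescence with signal to noise from triplicate slides.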 Conditions: Cy5-CALM1 binding fluorescence, higher = more signal.
The nature of assay [16]: probe aWnt5a binding to arrayed compounds – biochemical, biotinylated probe, 635/667 nm fluorescence, primary screen (AID 1113).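 Note: score merges 667 nm fluorescence intensity with signal-to-noise per printed feature.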 The conditions noted are these: small-molecule microarray, higher = more signal.
The nature of assay [17]: probe aShh binding to arrayed compounds – biochemical, biotinylated probe, 635/667 nm fluorescence, primary screen (AID 1114).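 Note: probe is biotin-labelled aShh protein from a stem cell growth factor screen; measures binding of labelled protein to compounds printed on the slide; score merges feature fluorescence at 667 nm with signal-to-noise.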 Conditions: small-molecule microarray, higher = more signal.
Assay [18] can be described thus: probe aNog binding to arrayed compounds – biochemical, biotinylated probe, 635/667 nm fluorescence, primary screen (AID 1115).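 Note: probe is biotinylated aNog protein used at 0.15 µg/mL for 1 h at 4 C; z-score combines 667 nm fluorescence of each spot with its signal to noise.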 Conditions: small-molecule microarray, higher = more signal.
Assay [19] concerns the target Torsin-1A-interacting protein 1 (Homo sapiens) (UniProt Q5JTV8). Description: compound microarray binding of lysate hLAP1 – cell lysate, small-molecule microarray, COS7 lysate, 635/667 nm fluorescence, primary screen (AID 1116). The conditions noted are these: 635 nm fluorescence, higher = more signal.
The target in assay [20] is Alpha-bungarotoxin (Bungarus multicinctus) (UniProt P60615). Nature of the assay: compounds binding labelled alpha-BTX control protein – biochemical, small-molecule microarray, Alexa647 label, 635/667 nm fluorescence, artefact control for SMM control protein annotation, profiling panel (AID 1117). The conditions noted are these: alpha-BTX-A647 binding fluorescence, higher = more signal.
Alpha-bungarotoxin (Bungarus multicinctus), sequence (P60615 whole entry, looked up): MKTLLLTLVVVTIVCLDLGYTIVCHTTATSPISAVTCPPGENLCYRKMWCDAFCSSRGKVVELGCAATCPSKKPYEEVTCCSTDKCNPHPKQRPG

Active and inactive are the calls of the source.

Follistatin-related protein 3 (Homo sapiens), sequence (O95633 whole entry, looked up): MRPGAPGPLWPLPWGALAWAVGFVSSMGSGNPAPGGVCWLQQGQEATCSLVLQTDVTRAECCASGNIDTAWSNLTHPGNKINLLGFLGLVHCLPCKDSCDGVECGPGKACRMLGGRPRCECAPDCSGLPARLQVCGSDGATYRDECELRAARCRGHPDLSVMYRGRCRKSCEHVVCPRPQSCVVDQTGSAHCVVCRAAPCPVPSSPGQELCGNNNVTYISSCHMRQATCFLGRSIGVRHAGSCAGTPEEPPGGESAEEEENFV
Torsin-1A-interacting protein 1 (Homo sapiens), sequence (Q5JTV8 whole entry, looked up): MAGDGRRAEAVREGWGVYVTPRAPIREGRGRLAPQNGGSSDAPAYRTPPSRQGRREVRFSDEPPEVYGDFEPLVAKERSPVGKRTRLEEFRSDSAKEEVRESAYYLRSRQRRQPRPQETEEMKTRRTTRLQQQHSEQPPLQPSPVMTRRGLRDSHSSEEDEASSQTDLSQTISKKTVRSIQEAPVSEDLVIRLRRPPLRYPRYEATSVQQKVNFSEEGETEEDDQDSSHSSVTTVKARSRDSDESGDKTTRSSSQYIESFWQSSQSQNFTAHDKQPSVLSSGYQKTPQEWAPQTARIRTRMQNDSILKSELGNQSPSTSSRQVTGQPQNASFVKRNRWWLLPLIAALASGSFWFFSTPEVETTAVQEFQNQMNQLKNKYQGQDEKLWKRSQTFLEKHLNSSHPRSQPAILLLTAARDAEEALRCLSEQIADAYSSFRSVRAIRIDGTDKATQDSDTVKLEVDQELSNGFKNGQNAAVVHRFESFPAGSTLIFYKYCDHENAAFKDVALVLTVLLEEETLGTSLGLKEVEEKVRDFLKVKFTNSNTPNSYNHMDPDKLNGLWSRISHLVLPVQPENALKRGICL
Fibroblast growth factor 10 (Homo sapiens), sequence (O15520 whole entry, looked up): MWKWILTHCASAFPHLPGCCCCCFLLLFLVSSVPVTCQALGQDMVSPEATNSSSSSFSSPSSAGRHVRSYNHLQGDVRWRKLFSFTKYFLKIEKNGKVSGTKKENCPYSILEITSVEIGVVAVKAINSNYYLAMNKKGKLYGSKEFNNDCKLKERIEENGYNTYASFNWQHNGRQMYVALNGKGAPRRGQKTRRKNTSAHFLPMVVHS

For `C[N+](C)(C)CCCCNC(=O)[C@@H]1C[C@@H]2C(=O)NCC(=O)N2[C@@H]1c1cccc(OCCO)c1`, the composite z-score in assay [1] was 0.594; in [2], -0.365; in assay [3], -0.211; in [5] it was 1.16; in assay [6], 0.68; in assay [7], 0.627. Further, the composite z-score in [8] is 1.39; in [9] it was 1.72; in [10], -0.0907; in assay [11] it was 0.299; in [13], 1.08; in [14], -0.189. The composite z-score in assay [15] was -0.131; in assay [16] it was 0.0519; in assay [17] it was 0.0756; in assay [18], 0.145; in assay [19] it was 1.66; in [20], 1.89. In addition, the z-score is -1.49 (inactive) in [4] and 0.703 in assay [12].

With `CC(C)C(CO)N1C(=O)[C@@H]2C3C(=O)OCCC/C=C\[C@H]3OC23C=CCN(C(C)C)C(=O)[C@@H]13` (stereo not given in full), the composite z-score is 1.86 in assay [1]; -0.191 in assay [2]; 0.481 in assay [3]; -0.547 in assay [5]; -0.875 in [6]; -1.2 in [7]. Further, the composite z-score is -0.826 in assay [8]; -0.868 in [9]; 0.968 in assay [10]; -0.359 in [11]; -0.73 in [13]; -0.467 in [14]. The composite z-score is -0.14 in assay [15]; -0.221 in [16]; -0.0035 in [17]; 0.0599 in assay [18]; 1.69 in assay [19]; -1.61 in assay [20]. The results for the z-score in [4] and in assay [12] were -0.895 (inactive) and -0.069, respectively.

`C=CCC(OC(C)=O)[C@@H]1[C@@H](N(Cc2cccc3ccccc23)C(=O)c2cccc3ccccc23)c2cc(OCCCO)ccc2N1C(=O)Cc1ccc(OC)cc1` (stereo not given in full): the composite z-score in assay [1] is 0.387; in [2] it was 0.15; in [3], 0.213; in [5] it was 0.481; in assay [6], 0.311; in assay [7], 0.129. In addition, the composite z-score in [8] is 0.478; in [9], 0.388; in assay [10], 1.18; in assay [11], -0.37; in assay [13], 0.384; in [14], 0.293. Also, the composite z-score in assay [15] was 0.394; in [16] it was -0.0107; in assay [17], 0.0284; in assay [18] it was 0.466; in [19], 0.703; in [20], 0.549. In addition, the z-score in [4] is -2.53 (inactive); in assay [12], -0.348.

On to `O=C1c2ccccc2[C@@]2(Cc3ccccc3N(CC(F)(F)F)C2=O)[C@H](c2ccc(CO)cc2)N1Cc1ccccc1C(F)(F)F`, for which the composite z-score in assay [1] was -1.84; in assay [2] it was 0.471; in assay [3], 0.957; in [5], -0.316; in [6], -1.41; in [7], -0.903. Further, the composite z-score in assay [8] was -1.15; in [9] it was -1.95; in assay [10] it was 1.04; in assay [11], -0.713; in assay [13], -0.888; in assay [14], -0.434. Moreover, the composite z-score in assay [15] was 0.0123; in assay [16], -0.104; in assay [17] it was -0.0243; in assay [18], 0.673; in assay [19], -0.459; in assay [20], -1.7. In addition, the figures for the z-score in [4] and in assay [12] were -0.0373 (inactive) and 0.301, respectively.

Consider `O=C1O[C@H](c2ccccc2)[C@H](c2ccccc2)N2[C@H]1[C@@H](C(=O)Nc1nc3ccccc3s1)[C@]1(C(=O)Nc3ccc(C#CCCO)cc31)[C@H]2c1ccccc1OCCO`, for which the composite z-score in [1] stood at 1.35; in assay [2], 0.676; in [3], 0.784; in [5], 0.545; in assay [6], 1.31; in [7], 0.289. Moreover, the composite z-score in assay [8] was 0.892; in assay [9], 0.328; in assay [10] it was 0.793; in [11], 0.793; in assay [13], 0.537; in assay [14], 1.74. The composite z-score in assay [15] was 0.439; in [16] it was 0.0849; in assay [17] it was 0.355; in assay [18] it was 1.3; in assay [19], 1.26; in assay [20] it was 1.97. Further, the results for the z-score in assay [4] and in [12] were -0.0121 (inactive) and -1.79, respectively.
